Each structure is given as a SMILES string. “And” between values parts separate entries of the source, which are not always exact repeats. Equal values may be shown once. The source made the active and inactive calls. The calls were made as follows: active = hit-call score of the fitted dose curve at least 0.9, where 1 is the maximum; inactive = score below 0.9.

Experiment [1] concerns the target Paired box protein Pax-6 (Homo sapiens) (UniProt P26367). The experiment can be described thus: ATG_Pax6_CIS: Attagene CIS-FACTORIAL HepG2 Assay for human Paired Box 6 (PAX6) (AID 2282956). Particulars: HepG2 CIS-FACTORIAL PAX6 reporter transcription, RNA readout; actives raise or lower the signal. Summed up:
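HepG2 cells transiently transfected with cis-promoter-driven multiplexed reporter units sensing endogenous transcription factor activity; 24 h chemical exposure. Reporter mRNA quantified by RT-PCR, 6-FAM labelling, HpaI digestion and capillary electrophoresis; bidirectional fit versus DMSO baseline.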

Experiment [2] in a line: ATG_PXRE_CIS: Attagene CIS-FACTORIAL HepG2 Assay for human Pregnane X Receptor Element (PXRE) (AID 2282957). Particulars: HepG2 Attagene CIS-FACTORIAL PXRE reporter, mRNA; actives raise or lower the signal. The procedure, abridged: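 Transfect HepG2 with MRTUs (cis promoter elements); dose chemical, incubate 24 h; isolate RNA, RT with oligo(dT), PCR, 6-FAM label, HpaI cut, CE. Gain/loss fit vs DMSO.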

A short description of experiment [3]: ATG_PPRE_CIS: Attagene CIS-FACTORIAL HepG2 Assay for human Peroxisome Proliferator-activated Response Element (PPRE) (AID 2282958). Particulars: HepG2 PPRE cis-element reporter, Attagene transcription factor profiling; actives raise or lower the signal. The procedure, abridged:
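After human HepG2 hepatoma cells were transiently transfected with cis-promoter reporter constructs, they were exposed to test chemicals for 24 hours. Reporter RNA was then reverse-transcribed, PCR-amplified, FAM-labeled, HpaI-digested and quantified by capillary electrophoresis.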

Experiment [4] can be described thus: ATG_RORE_CIS: Attagene CIS-FACTORIAL HepG2 Assay for human RAR-related Orphan Receptor Element (RORE) (AID 2282959). The conditions noted are these: HepG2 Attagene cis-factorial RORE reporter, mRNA; actives raise or lower the signal. Summed up:
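Measured here: transcript induction of a cis-regulated reporter in HepG2 cells transiently transfected via FuGene 6. After 24 h, RNA was processed by RT-PCR and fluorescent capillary electrophoresis; DMSO defined baseline activity.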

Experiment [5] can be described thus: ATG_Sox_CIS: Attagene CIS-FACTORIAL HepG2 Assay for human SRY-box transcription factor (SOX) (AID 2282960). Particulars: HepG2 Attagene cis-factorial SOX reporter, mRNA; actives raise or lower the signal. The procedure, abridged: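 Using transiently transfected HepG2 cells, reporter transcription driven by cis elements was assessed 24 h after dosing. Signal was fluorescence of capillary-separated RT-PCR products, with DMSO defining baseline activity.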

Experiment [6] addresses Transcription factor Sp1 (Homo sapiens) (UniProt P08047). Briefly: ATG_Sp1_CIS: Attagene CIS-FACTORIAL HepG2 Assay for human Specificity Protein 1 (Sp1) (AID 2282961). The conditions noted are these: HepG2 Sp1 cis-reporter transcription, actives raise or lower the signal. Summed up:
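After transient transfection of HepG2 cells with cis-promoter reporter units and 24 h chemical treatment, reporter transcripts were quantified by RT-PCR and capillary electrophoresis fluorescence. Gain- and loss-of-signal fitted against DMSO.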

Experiment [7] can be described thus: ATG_SREBP_CIS: Attagene CIS-FACTORIAL HepG2 Assay for human Sterol Regulatory Element Binding (SREBP) (AID 2282962). The conditions noted are these: HepG2 Attagene cis-factorial SREBP reporter, mRNA; actives raise or lower the signal. The procedure, abridged:
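HepG2 cells transiently transfected with multiplexed cis-promoter reporter units sensing endogenous transcription factors; reporter mRNA measured 24 h after dosing by RT-PCR, 6-FAM labeling, HpaI digestion and capillary electrophoresis. Bidirectional fit versus DMSO.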

Experiment [8] has as its target Signal transducer and activator of transcription 3 (Homo sapiens) (UniProt P40763). Briefly: ATG_STAT3_CIS: Attagene CIS-FACTORIAL HepG2 Assay for human Signal Transducer and Activator of Transcription 3 (STAT3) (AID 2282963). The conditions noted are these: HepG2, Attagene cis-factorial STAT3 reporter transcription; actives raise or lower the signal. The procedure, abridged:
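HepG2 cells transiently transfected with multiple cis-element-driven reporter units report endogenous transcription factor activity. After 24 h compound exposure, reporter mRNA is measured by RT-PCR, 6-FAM labelling, HpaI digestion and capillary electrophoresis. Fitted bidirectionally versus DMSO.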

Experiment [9] is described as follows: ATG_TA_CIS: Attagene CIS-FACTORIAL HepG2 Assay for human TA Basal Promoter (AID 2282964). The conditions noted are these: HepG2 Attagene CIS-factorial TA basal promoter reporter; actives raise or lower the signal. Summed up: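 Transfected HepG2, 24 h compound exposure; RNA → RT-PCR → FAM primer extension → HpaI cut → CE fluorescence. Gain/loss-of-signal fitted against DMSO negative control. Background-control readout.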

The nature of experiment [10]: ATG_TCF_b_cat_CIS: Attagene CIS-FACTORIAL HepG2 Assay for human T-Cell-Factor with beta-catenin (TCF/b-cat) (AID 2282965). The conditions noted are these: HepG2 TCF/beta-catenin cis-reporter transcription, actives raise or lower the signal. Summed up:
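HepG2 cells transiently transfected with cis-promoter-driven multiplexed reporter units; reporter mRNA measured 24 h after dosing by RT-PCR, FAM labelling, HpaI digestion and capillary electrophoresis. Bidirectional fitting relative to DMSO baseline.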

Sequence of Signal transducer and activator of transcription 3 (Homo sapiens) (P40763 whole entry, looked up): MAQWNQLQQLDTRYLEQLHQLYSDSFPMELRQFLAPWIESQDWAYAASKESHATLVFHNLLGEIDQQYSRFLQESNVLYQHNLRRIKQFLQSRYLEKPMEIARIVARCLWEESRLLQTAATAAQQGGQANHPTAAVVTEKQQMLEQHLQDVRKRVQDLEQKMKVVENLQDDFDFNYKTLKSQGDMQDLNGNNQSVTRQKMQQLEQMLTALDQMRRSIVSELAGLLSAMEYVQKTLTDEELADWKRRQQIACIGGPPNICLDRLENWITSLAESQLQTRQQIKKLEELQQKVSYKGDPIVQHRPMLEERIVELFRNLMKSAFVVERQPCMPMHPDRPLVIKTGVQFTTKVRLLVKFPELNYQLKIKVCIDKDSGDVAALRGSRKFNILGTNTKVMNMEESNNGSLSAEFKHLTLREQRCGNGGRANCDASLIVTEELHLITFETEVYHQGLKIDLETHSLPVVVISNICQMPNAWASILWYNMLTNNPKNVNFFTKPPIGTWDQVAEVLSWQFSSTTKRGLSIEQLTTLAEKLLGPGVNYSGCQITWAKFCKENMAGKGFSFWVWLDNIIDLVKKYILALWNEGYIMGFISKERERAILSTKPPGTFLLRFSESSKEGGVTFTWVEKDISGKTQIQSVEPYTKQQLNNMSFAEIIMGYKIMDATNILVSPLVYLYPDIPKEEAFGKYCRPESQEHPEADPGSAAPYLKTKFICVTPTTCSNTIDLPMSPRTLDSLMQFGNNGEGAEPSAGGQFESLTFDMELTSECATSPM
Sequence of Transcription factor Sp1 (Homo sapiens) (P08047 whole entry, looked up): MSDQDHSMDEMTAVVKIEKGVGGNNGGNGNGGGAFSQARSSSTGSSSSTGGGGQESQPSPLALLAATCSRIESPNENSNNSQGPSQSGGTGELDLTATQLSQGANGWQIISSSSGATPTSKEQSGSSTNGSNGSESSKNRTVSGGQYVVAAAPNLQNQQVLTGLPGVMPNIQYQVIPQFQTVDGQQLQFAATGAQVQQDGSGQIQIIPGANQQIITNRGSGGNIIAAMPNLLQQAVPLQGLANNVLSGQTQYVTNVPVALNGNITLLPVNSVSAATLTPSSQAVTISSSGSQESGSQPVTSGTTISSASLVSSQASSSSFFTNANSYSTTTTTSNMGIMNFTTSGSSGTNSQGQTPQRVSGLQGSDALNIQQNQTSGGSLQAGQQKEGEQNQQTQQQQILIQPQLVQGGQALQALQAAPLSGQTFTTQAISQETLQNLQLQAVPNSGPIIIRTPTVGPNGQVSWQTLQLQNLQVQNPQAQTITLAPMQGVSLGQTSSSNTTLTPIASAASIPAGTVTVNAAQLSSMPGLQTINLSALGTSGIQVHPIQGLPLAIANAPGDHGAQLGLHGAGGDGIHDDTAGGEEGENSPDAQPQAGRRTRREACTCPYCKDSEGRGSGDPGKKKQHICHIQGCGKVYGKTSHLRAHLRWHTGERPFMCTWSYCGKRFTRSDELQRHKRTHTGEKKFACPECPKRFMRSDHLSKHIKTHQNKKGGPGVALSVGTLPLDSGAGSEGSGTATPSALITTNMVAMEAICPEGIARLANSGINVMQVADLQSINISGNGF
Sequence of Paired box protein Pax-6 (Homo sapiens) (P26367 whole entry, looked up): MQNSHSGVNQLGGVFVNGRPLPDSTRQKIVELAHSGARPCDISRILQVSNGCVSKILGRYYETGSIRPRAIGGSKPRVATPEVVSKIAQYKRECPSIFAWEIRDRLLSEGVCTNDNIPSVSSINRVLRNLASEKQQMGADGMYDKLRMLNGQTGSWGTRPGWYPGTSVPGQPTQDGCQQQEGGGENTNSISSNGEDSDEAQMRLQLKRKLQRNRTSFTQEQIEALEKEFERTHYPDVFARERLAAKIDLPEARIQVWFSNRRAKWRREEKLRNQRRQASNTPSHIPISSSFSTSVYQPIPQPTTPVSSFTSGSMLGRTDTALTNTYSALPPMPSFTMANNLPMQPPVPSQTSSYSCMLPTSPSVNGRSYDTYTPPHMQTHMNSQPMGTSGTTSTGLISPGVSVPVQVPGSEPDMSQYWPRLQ

`CCOP(=O)(SC(C)CC)N1CCSC1=O` (configuration not stated): the result in experiment [1], in [3], in experiment [4], in [5], in experiment [6] and in experiment [7] was inactive. Besides, the outcome in experiment [8], in experiment [9] and in experiment [10] was inactive. Moreover, the AC50 in experiment [2] is 22.9 µM (active).
Turning to `CCOP(=O)(NC(C)C)Oc1ccc(SC)c(C)c1` (configuration not stated), the molecule was called inactive in [1], in experiment [4], in [5], in experiment [6], in experiment [8] and in experiment [9]. For the same molecule, the molecule was classed as inactive in experiment [10]. In addition, the AC50 in experiment [2] was 2.73 µM (active); in experiment [3], 21.4 µM (active); in experiment [7], 19.6 µM (active).
With `C[Si](Cn1cncn1)(c1ccc(F)cc1)c1ccc(F)cc1`, the AC50 was 67.8 µM (active) in experiment [1]; 3.52 µM (active) in experiment [2]; 43.1 µM (active) in [3]; 18.7 µM (active) in experiment [4]; 13.9 µM (active) in experiment [7]; 50 µM (active) in experiment [9]. Further, the molecule was classed as inactive in experiment [5], in experiment [6] and in experiment [10].
Take `CCCCSP(=O)(SCCCC)SCCCC`: the molecule was called inactive in experiment [1], in [4] and in experiment [10]. Moreover, the half-maximal activity concentration (AC50) is 12.9 µM (active) in experiment [2]; 11.7 µM (active) in experiment [3]; 76.7 µM (active) in [5]; 50 µM (active) in experiment [6]; 20.1 µM (active) in experiment [7]; 80.2 µM (active) in [9].
For `COP(=O)(NC(C)=O)SC` (configuration not stated), the result in [1], in experiment [3], in experiment [4], in experiment [5], in [6] and in [7] was inactive. Also, the call in experiment [9] and in [10] was inactive. Further, in experiment [2], the AC50 was 30.5 µM (active).
`CCCOCC(=Nc1ccc(Cl)cc1C(F)(F)F)n1ccnc1`: the result in [1], in experiment [5], in experiment [6], in experiment [9] and in [10] was inactive. The results for the AC50 in experiment [2], in [3] and in experiment [7] were 3.63 µM (active), 2.67 µM (active) and 7.5 µM (active), respectively.
For the molecule `CC[C@H](C)[C@H]1O[C@]2(C=C[C@@H]1C)C[C@@H]1C[C@@H](C/C=C(\C)[C@@H](O[C@H]3C[C@H](OC)[C@@H](O[C@H]4C[C@H](OC)[C@@H](NC)[C@H](C)O4)[C@H](C)O3)[C@@H](C)/C=C/C=C3\CO[C@@H]4[C@H](O)C(C)=C[C@@H](C(=O)O1)[C@]34O)O2`, the outcome in experiment [1], in experiment [2], in [4], in experiment [5], in experiment [6] and in [7] was inactive. The result in experiment [8], in [9] and in [10] was inactive.
Regarding `CSC1=N[C@@](C)(c2ccccc2)C(=O)N1Nc1ccccc1`, the call in experiment [1], in [4], in experiment [5], in [6], in [7] and in [9] was inactive. Besides, the result in experiment [10] was inactive. In addition, the results for the AC50 in experiment [2] and in [3] were 7.44 µM (active) and 19.2 µM (active), respectively.
With `COc1cc(OC)nc(Sc2cccc(Cl)c2C(=O)O)n1`, the result in experiment [1], in experiment [2], in [4], in experiment [5], in [6] and in [7] was inactive. Moreover, the call in experiment [9] and in experiment [10] was inactive.
On to `CN(C)C(=O)Nc1cccc(C(F)(F)F)c1`, for which the call in experiment [1], in [2], in experiment [3], in experiment [4], in experiment [5] and in [6] was inactive. In addition, the call in experiment [7], in experiment [9] and in [10] was inactive.
Regarding `CCCCOC(=O)c1ccccc1C(=O)O`, the outcome in experiment [1], in experiment [2], in experiment [3], in experiment [4], in experiment [5] and in [6] was inactive. Moreover, the call in experiment [7], in experiment [9] and in experiment [10] was inactive.
Consider `Cc1cc(C2CC2)nc(Nc2ccccc2)n1`, for which the AC50 in experiment [1] is 50 µM (active); in [2], 13.4 µM (active); in [3], 22 µM (active); in experiment [5], 90 µM (active); in [6] it was 84.7 µM (active); in experiment [7], 12.6 µM (active). Besides, the result in experiment [4], in [9] and in experiment [10] was inactive.
Turning to `COc1cccc(C(=O)NN(C(=O)c2cc(C)cc(C)c2)C(C)(C)C)c1C`, the call in experiment [1], in [3], in experiment [4], in [5], in experiment [6] and in experiment [7] was inactive. Moreover, the result in experiment [9] and in [10] was inactive. Besides, the AC50 in experiment [2] was 0.526 µM (active).
Regarding `CCNc1nc(Cl)nc(NC(C)(C)C#N)n1`, the molecule was classed as inactive in experiment [1], in experiment [3], in [4], in experiment [5], in experiment [6] and in [7]. In addition, the molecule was called inactive in [9] and in [10]. In addition, in experiment [2], the AC50 was 29.2 µM (active).
For `O=c1ccc(=O)[nH][nH]1`, the molecule was classed as inactive in experiment [1], in experiment [4], in experiment [5], in [6], in experiment [7] and in experiment [9]. Besides, in experiment [10], the outcome was inactive. For the same molecule, the AC50 in [2] was 26.7 µM (active).
On to `CC(C)N(C(=O)SCC(Cl)=C(Cl)Cl)C(C)C`, for which the outcome in experiment [1], in [4], in experiment [5], in [6], in experiment [9] and in experiment [10] was inactive. Besides, the AC50 in experiment [2] is 3.05 µM (active); in [7] it was 29.1 µM (active).
Regarding `CCC(=O)Nc1ccc(Cl)c(Cl)c1`, the molecule was classed as inactive in experiment [1], in experiment [4], in experiment [5], in [6], in [9] and in [10]. Also, the AC50 in experiment [2] and in [7] was 50 µM (active) throughout.
With `CN(C)[C@@H]1C(=O)C(C(N)=O)=C(O)[C@@]2(O)C(=O)C3=C(O)c4c(O)cccc4[C@@](C)(O)[C@H]3[C@H](O)[C@@H]12`, the molecule was called inactive in experiment [1], in experiment [5], in [6], in [7], in [8] and in [9]. Also, the result in experiment [10] was inactive. For the same molecule, the AC50 in [2] was 65 µM (active) and 26.5 µM (active) and 34.9 µM (active).
As to `CCCSP(=O)(OCC)SCCC`, the call in experiment [1], in experiment [4], in experiment [5], in experiment [6], in experiment [7] and in experiment [8] was inactive. Moreover, the outcome in [9] and in [10] was inactive. Also, the concentration at half-maximal activity (AC50) in experiment [2] was 15.2 µM (active).

The term AC50 denotes the midpoint of the concentration-response curve, whichever way the signal moves.

These data come from PubChem BioAssay (EPA / NIEHS).
